Assay results from PubChem BioAssay (NCATS).
Records with an inconclusive call do not appear. The source made the active and inactive calls. Calls come from the whole dose curve; as a rule, active = well fitted curve in the direction sought with a large enough effect; inconclusive = small, poorly fitted or top-dose-only effect, or another doubt; inactive = no such curve, though single readings can be large; an effect the other way counts as inactive or inconclusive.

Experiments:
[1] = system: Zika virus NS2B-NS3 protease (unlinked complex); assay: Primary screen GU Rhodamine qHTS for Zika virus inhibitors: Unlinked NS2B-NS3 protease assay (AID 1347159); note: nearly all actives have a fitted effect of over 60% in size; note: potency is the fitted concentration of half-maximal effect
Summary of the method: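 Percent inhibition derives from the 15-min fluorescence change (ex 480, em 540 nm), normalized to no-enzyme and no-inhibitor wells. Reactions contained 25 nM NS2B-NS3 complex and 1.5 microM substrate in 10 mM Tris-HCl pH 8.0.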

[2] = system: Zika virus NS2B-NS3 protease; assay: Primary screen GU AMC qHTS for Zika virus inhibitors (AID 1347154); note: nearly all actives have a fitted effect of over 70% in size
Summary of the method: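 Fluorogenic AMC-substrate cleavage by noncovalent NS2B-NS3 protease complex (25 nM, pH 8.0 Tris buffer with Tween 20) followed for 15 minutes at room temperature (~20% conversion). Percent inhibition from ex340/em450 signal change, fitted by 4-parameter Hill equation.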

[3] = system: Zika virus NS2B-NS3 protease (linked construct); assay: Confirmatory screen NINDS AMC qHTS for Zika virus inhibitors (AID 1347152); note: potency is the fitted concentration of half-maximal effect; nearly all actives have a fitted effect of over 70% in size
Summary of the method: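 Linked NS2B-NS3 1 nM, Tris pH 8.0/0.01% Tween 20; cpd 15 min RT dark; + Nle-KRR-AMC 10 µM (Km 18.3 µM); read 0 and 15 min, 340/450 nm; %inh vs controls, 4-param Hill.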

[4] = system: Zika virus NS2B-NS3 protease (unlinked complex); assay: Confirmatory screen GU AMC qHTS for Zika virus inhibitors (AID 1347153);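 note: enzyme at 25 nM with substrate at 10 µM below its Km of 18.3 µM; potency is the fitted concentration of half-maximal effect; nearly all actives have a fitted effect of over 70% in size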
Summary of the method: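 Compounds were preincubated 15 min at room temperature with 25 nM noncovalent NS2B-NS3 protease at pH 8.0; AMC substrate added at 10 microM and 15-min fluorescence gain (340/450 nm) converted to percent inhibition, fitted 4-parameter.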

[5] = Confirmatory screen GU Rhodamine qHTS for Zika virus inhibitors qHTS (AID 1347157); note: potency is the fitted concentration of half-maximal effect; nearly all actives have a fitted effect of over 70% in size
Summary of the method: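 In dose–response format, inhibition of unlinked protease (25 nM) was measured with 1.5 microM bis-peptide Rhodamine110 substrate. Aprotinin served as the intraplate control.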

[6] = system: Zika virus NS2B-NS3 protease (linked construct); assay: Primary screen NINDS Rhodamine qHTS for Zika virus inhibitors (AID 1347160); note: potency is the fitted concentration of half-maximal effect; nearly all actives have a fitted effect of over 55% in size
Summary of the method: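 In 10 mM Tris-HCl pH 8.0 containing 0.01% Tween 20, linked NS2B-NS3 protease (25 nM final) is exposed to test compounds for 15 min. Cleavage of 1.5 microM Rhodamine110 substrate is tracked by fluorescence over 15 min.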

[7] = Confirmatory screen NINDS Rhodamine qHTS for Zika virus inhibitors (AID 1347161); note: potency is the fitted concentration of half-maximal effect; nearly all actives have a fitted effect of over 60% in size
Summary of the method: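 Each compound, titrated, sat 15 min with 25 nM linked protease before 1.5 microM Rhodamine110 substrate went in. Fluorescence gain over the next 15 min, in pH 8.0 Tris with Tween 20, gave Hill-fitted curves.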

[8] = system: Zika virus NS2B-NS3 protease (linked); assay: 384 well plate NINDS AMC confirmatory qHTS for Zika virus inhibitors (AID 1347163); note: nearly all actives have a fitted effect of over 50% in size; note: potency is the fitted concentration of half-maximal effect
Summary of the method: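 Linked NS2B-NS3 protease (final 5 nM, 30 nM or 60 nM) was preincubated with compounds (final up to 1 mM) for ~15 minutes. Ac-VKTGKR-AMC substrate (final 30 microM) then reacted for 25 minutes at room temperature in the dark. Fluorescence (ex 355/em 460 nm) was normalized to no-enzyme and no-inhibitor controls.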

[9] = system: Zika virus NS2B-NS3 protease (linked construct); assay: 384 well plate NINDS Rhodamine confirmatory qHTS for Zika virus inhibitors (AID 1347164);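 note: fluorescence from protease cleavage of Ac-LKRR-rhodamine 110 substrate; nearly all actives have a fitted effect of over 65% in size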; note: potency is the fitted concentration of half-maximal effect
Summary of the method: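 Fluorescence read at ex 485 nm/em 538 nm, 25 min after adding 10 microM Ac-LKRR-Rd substrate at room temperature in the dark; signal normalized to no-enzyme and no-inhibitor controls. Enzyme final 5, 30 or 60 nM; compounds, ~15 min preincubation.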

[10] = Vero cells viability qHTS for Zika virus inhibitors (AID 1347167)
Summary of the method: (§1)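 Compounds were tested in concentration series on cells grown in DMEM containing 4% FBS. After 24 to 48 hours, cellular ATP was measured by luminescence with CellTiter Glo.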

[11] = HepG2 cells viability qHTS for Zika virus inhibitors (AID 1347168)
Summary of the method: as §1

[12] = Tertiary RLuc qRT-PCR qHTS assay for Zika virus inhibitors (AID 1347169); note: potency is the fitted concentration of half-maximal effect; nearly all actives have a fitted effect of over 55% in size
Summary of the method: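 Luminescence read-out: live-cell Renilla luciferase substrate applied to infected Vero cells, signal measured after 1-1.5 hrs. Cells had received compound before ZIKV-RLuc (Cambodian strain, MOI 1-2) infection and were incubated 48-72 hrs at 37 degrees C.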

[13] = ZIKV-mCherry secondary qHTS for Zika virus inhibitors (AID 1347158); note: potency is the fitted concentration of half-maximal effect
Summary of the method: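 Vero, 5,000 cells/well, o/n 37 °C; cpd pin-transferred in DMSO; ZIKV-mCherry MOI 1, 48-72 h 37 °C; 32% PFA stock fix, Hoechst; imaged 10x DAPI/mCherry; mCherry+ threshold 450 RFU; % infection.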

Measured: Potency

C=C1[C@H](OC(C)=O)[C@H]2[C@@H](OC(C)=O)[C@](C)(OC(C)=O)C[C@]2(OC(C)=O)C(=O)[C@H](C)/C=C/C(C)(C)C(=O)[C@H](OC(=O)C(C)CC)[C@H]1OC(C)=O (some centres undefined)
inactive: [1]

Nc1ccccc1N
inactive: [2]

CCCCCCOc1cc2c(cc1N(C)c1ncc(C(=O)O)cn1)C(C)(C)CCC2(C)C
active: [3] 31.2 µM | [4] 35 µM | [5] 6.98 µM | [1] 3.98 µM | [6] 7.94 µM | [7] 4.41 µM | [8] 8.91 µM | [9] 3.16 µM | [12] 20.8 µM
inactive: [10] | [11]

CCC(C(=O)O)c1ccc(N2Cc3ccccc3C2=O)cc1 (centres undefined)
inactive: [2]

C=C1C(=O)OC2C1CCC(=C)C1CC(OC(C)=O)C(=C)C12 (centres undefined)
active: [1] 31.6 µM

CC(C)c1cccc2c(-c3ccccc3)cc(-c3ccc(-c4ccc(C(=O)O)cc4)[nH]3)nc12
active: [3] 44.1 µM | [4] 49.4 µM | [5] 1.97 µM | [13] 7.08 µM | [1] 3.55 µM | [6] 7.08 µM | [7] 2.21 µM
inactive: [8] | [9] | [10] | [11]

COc1ccc(C(=O)n2c(C)c(Cc3cccc(O[C@@H](C)C(=O)O)c3)c3cc(OC(F)(F)F)ccc32)cc1
inactive: [9] | [10] | [11]
active: [3] 17.5 µM | [4] 22.1 µM | [5] 2.78 µM | [1] 3.16 µM | [7] 1.11 µM | [8] 12.6 µM

CC1(C)CCC(C)(C)c2cc(C3(c4ccc(C(=O)O)cc4)OCCO3)ccc21
inactive: [8] | [10] | [11]
active: [3] 44.1 µM | [4] 39.3 µM | [5] 12.4 µM | [1] 10 µM | [6] 5.62 µM | [7] 7.84 µM
